# PubChem BioAssay AID652134 (The Scripps Research Institute Molecular Screening Center, 2013)
# The whole screen tested about 2,400 compounds, of which about 2,100 (88%) were called active. The set was probably picked from earlier hits. Only a sample is shown. Values without a mark were called inactive.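 The calls were made as follows: active = inhibition above the average of every tested compound plus 3 SD (cut at about 3.8% in these data); inactive = the rest.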
# Molecular target: Nuclear receptor subfamily 0 group B member 1 (Homo sapiens) (UniProt P51843)
# Test: NR0B1 repressor blockers, StAR reporter readout – cell-based, luminescence, HEK293T, full-length DAX-1, SF-1 activated StAR promoter, confirmation (AID 652134);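 also: 0% = DAX-1 cells with DMSO and 100% = no DAX-1 control cells with DMSO; active compounds raise luminescence by relieving repression of the StAR reporter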
# Settings: HEK293T StAR-promoter luciferase reporter, SF-1/DAX-1 repression; at 6.8 µM; hits give high values
# Sequence of Nuclear receptor subfamily 0 group B member 1 (Homo sapiens) (P51843 whole entry, looked up): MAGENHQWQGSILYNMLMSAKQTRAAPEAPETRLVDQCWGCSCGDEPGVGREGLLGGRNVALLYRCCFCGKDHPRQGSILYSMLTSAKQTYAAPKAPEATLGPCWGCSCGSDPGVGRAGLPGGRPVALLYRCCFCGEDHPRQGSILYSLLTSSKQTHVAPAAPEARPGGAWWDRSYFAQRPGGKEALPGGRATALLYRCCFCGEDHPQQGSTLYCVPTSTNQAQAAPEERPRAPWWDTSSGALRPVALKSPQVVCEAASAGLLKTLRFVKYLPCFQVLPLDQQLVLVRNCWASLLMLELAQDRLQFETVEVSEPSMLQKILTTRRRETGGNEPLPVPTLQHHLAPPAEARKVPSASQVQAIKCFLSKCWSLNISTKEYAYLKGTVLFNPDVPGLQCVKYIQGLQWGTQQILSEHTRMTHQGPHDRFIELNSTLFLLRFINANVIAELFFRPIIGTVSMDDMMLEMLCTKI
row,SMILES,inhibition
1,CC(C)c1ccc(Nc2nnc(SCC(=O)c3nnc(-c4ccccc4)o3)s2)cc1,7.92% (active)
2,Cc1nc(NC(=O)c2ccc3c(c2)OCCO3)ccc1Br,12.1% (active)
3,Cc1cc(N)n2nc(-c3ccc(C(C)(C)C)cc3)cc2n1,13.7% (active)
4,Cc1ccc(C(=O)NNC(=O)c2ccc3c(c2)OCCO3)cc1,3.83% (active)
5,COc1ccc(-c2cn3ccc(C)cc3n2)cc1,9.6% (active)
6,O=C(Nc1ncccc1O)c1ccc(C(=O)c2ccccc2)cc1,51.3% (active)
7,O=C(Nc1ccc2ccccc2c1[N+](=O)[O-])c1ccccc1,8.86% (active)
8,Cc1ccc(-n2cc3ccc([N+](=O)[O-])cc3n2)cc1,12.1% (active)
9,O=c1c2c(nc3n1CCCCC3)sc1c(O)cccc12,16.3% (active)
10,C/C(=N\NC(=O)c1ccccc1F)c1ccccn1,-7.54%
11,Fc1ccc2cnc(-c3ccccc3)cc2c1,6.65% (active)
12,Nc1c(C(=O)Nc2ccc3c(c2)OCCO3)nnn1Cc1ccccc1,12.5% (active)
13,CCSc1nnc(NC(=O)c2ccc(C)cc2)s1,10% (active)
14,COc1cc(/C=N/O)ccc1OCc1ccc([N+](=O)[O-])cc1,11.6% (active)
15,O=C(NC(=S)NC1CCCCC1)c1ccc(Cl)cc1,6.95% (active)
16,CSCCC(NC(=O)c1ccco1)C(=O)Nc1cc(C)ccn1 (stereo not drawn),12.7% (active)
17,O=c1c2c(nc3cc(-c4cccc(Cl)c4)[nH]n13)CCCC2,22.3% (active)
18,C=CCn1c(SCC(=O)Nc2ccc(NC(C)=O)cc2)nc2sc(C)c(C)c2c1=O,-0.94%
19,CCC(=O)Nc1ccc(-c2ccc(N3CCCCC3)nn2)cc1,3.57%
20,O=c1oc(/C=C/c2ccccc2)nc2ccccc12,11.2% (active)
21,CC[C@]1(O)CC2CN(CCc3c([nH]c4ccccc34)[C@@](C(=O)OC)(c3cc4c(cc3OC)N(C=O)[C@H]3[C@@](O)(C(=O)OC)[C@H](OC(C)=O)[C@]5(CC)C=CCN6CC[C@]43[C@@H]65)C2)C1 (stereo partly drawn),17.7% (active)
22,CCCOc1ccc(C(=O)NCCc2ccccc2)cc1,11.2% (active)
23,Cc1c(C(=O)Nc2ccccn2)oc2ccc(Br)cc12,12.8% (active)
